Screening data (PubChem BioAssay)
Many of the other results were omitted from the sample, so hits are more common in it than they were.
IDE exosite inh = exo-site inhibitors of human insulin-degrading enzyme; P14735; purified IDE, FL-6b probe fluorescence polarization; hits give low values; z-score at 20 µM; 17,000 tested, 6.3% active;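 active means z-score of -3 or lower, meaning strong loss of probe binding signal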;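 further: His-tagged human IDE residues 42-1019 made in E. coli with 30 nM FL-6b probe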
Numbers without * were called inactive; ! = repeats disagree.

SMILES | IDE exosite inh
O=C(C1CCC1)N1C[C@@H]2N[C@H](C1)C2c1ccc(-c2cccc(F)c2)cc1 (stereo not given in full) | 1.03
O=C(c1cccnc1)N1CC(=O)N2[C@H](CO)[C@@H](c3ccc(-c4ccccc4F)cc3)[C@H]2C1 | 0.116
O=C(C1CC1)N1CC(=O)N2[C@H](CO)[C@H](c3ccc(C#Cc4cccc(F)c4)cc3)[C@@H]2C1 | -4.18*
COc1cccc(-c2ccc([C@@H]3[C@@H](C#N)N(C(=O)Cc4ccccc4)[C@H]3CO)cc2)c1 | 2.96
O=C(c1ccccn1)N1C[C@@H]2[C@H](c3ccccc31)[C@@H](CO)N2C(=O)C1CCCCC1 | 3.01
Cc1cccc(S(=O)(=O)N2CCCCN3[C@H](CO)[C@H](c4ccc(-c5ccncc5)cc4)[C@H]3C2)c1 | 1.51
O=C(Nc1ccc(F)cc1)N1CC(=O)N2[C@@H](CO)[C@@H](c3ccc(Br)cc3)[C@@H]2C1 | 2.42
Cc1ccccc1-c1ccc([C@H]2[C@@H](CO)N3CCCCN(C(=O)Nc4cccc(F)c4)C[C@@H]23)cc1 | -4.36*
COCC(=O)N1CCCCN2[C@H](CO)[C@@H](c3ccc(C#Cc4cccnc4)cc3)[C@@H]2C1 | 0.0818
CCS(=O)(=O)N1CC(=O)N2[C@H](CO)[C@@H](c3ccc(-c4ccc(F)cc4)cc3)[C@H]2C1 | 3.79
Cc1cccc(-c2ccc([C@@H]3[C@@H](CO)N4CCCCN(S(=O)(=O)c5cccc(C)c5)C[C@H]34)cc2)c1 | 3.58
O=C(C[C@@H]1CC[C@@H](NC(=O)C2CC2)[C@H](CO)O1)Nc1ccccc1 | 0.203
CC(C)[C@@H]1COCn2nncc2CC[C@H](C)C(=O)N1 | -0.748
C/C=C/c1ccc([C@@H]2[C@@H](CO)N(C(=O)CC)[C@H]2CN(C)S(C)(=O)=O)cc1 | 2.62
CC(=O)NC[C@@H]1[C@@H](c2ccc(-c3cccc(F)c3)cc2)[C@@H](CO)N1C(C)=O | 2.2
CO[C@H]1CN(C)C(=O)c2cc(NC(=O)NC(C)C)ccc2OC[C@@H](C)N(C(=O)CN(C)C)C[C@@H]1C | 0.469
CN(C)C(=O)c1ccc(-c2ccc([C@H]3[C@@H](C#N)N(C(=O)Cc4ccccn4)[C@H]3CO)cc2)cc1 | -2.06
COc1ccccc1-c1ccccc1[C@@H]1[C@@H](CO)N(C(=O)C2CCOCC2)[C@H]1C#N | -0.763
CCCNC(=O)N1CC(=O)N2[C@H](C1)[C@H](c1ccc(-c3ccc(F)cc3)cc1)[C@@H]2CO | -0.28
COc1ccccc1-c1ccc([C@@H]2[C@@H](CO)N(C(=O)C3CCOCC3)[C@H]2C#N)cc1 | -10.5*
N#C[C@@H]1[C@H](c2ccc(C#Cc3ccccc3F)cc2)[C@@H](CO)N1C(=O)C1CCC1 | -4.83*
CN1c2ccc(-c3ccccc3)cc2[C@H]2[C@H](CCN2C(=O)NC2CCCCC2)[C@@H]1CO | 0.0738
Cc1cccc(-c2ccc([C@@H]3[C@H]4CN(Cc5cncnc5)CCCCN4[C@H]3CO)cc2)c1 | -4.66*
CCS(=O)(=O)N1CC(=O)N2[C@H](CO)[C@@H](c3ccc(-c4ccccc4C)cc3)[C@@H]2C1 | -15.8*
CCS(=O)(=O)Nc1ccc2c(c1)C(=O)N(C)[C@H]1CC[C@H](CC(=O)NCCCN3CCOCC3)O[C@@H]1CO2 | 0.446
SMILES | IDE exosite inh
O=C(C1CCC1)N1CC(=O)N2[C@@H](CO)[C@H](c3ccc(-c4ccccc4F)cc3)[C@@H]2C1 | -0.805
O=C(Cc1ccncc1)N1C[C@@H]2N[C@H](C1)C2c1ccc(-c2ccccc2)cc1 (stereo not given in full) | -3.06*
N#C[C@H]1[C@@H](c2ccccc2-c2cccc(F)c2)[C@H](CO)N1C(=O)C1CC1 | 1.92
N#C[C@@H]1[C@H](c2ccc(C3=CCCCC3)cc2)[C@H](CO)N1C(=O)c1cccc(F)c1 | 1.44
COc1ccccc1-c1ccc([C@@H]2[C@@H](CO)N3CCCCN(C(=O)NC4CCCC4)C[C@H]23)cc1 | -8.39*
COCC(=O)NC[C@H]1[C@@H](c2ccccc2)[C@@H](CO)N1C(=O)c1ccccc1 | -0.0933
Cn1cnc(S(=O)(=O)N2CCCCN3[C@H](CO)[C@H](c4ccc(-c5ccc(F)cc5)cc4)[C@H]3C2)c1 | 1
O=C(Cc1ccccn1)N1CC(=O)N2[C@@H](CO)[C@H](c3ccc(C#CC4CC4)cc3)[C@@H]2C1 | 3.33
COc1ccccc1-c1ccccc1[C@@H]1[C@@H](C#N)N(C(=O)CN(C)C)[C@@H]1CO | -0.393
C/C=C/c1ccc([C@@H]2[C@H](C#N)N(C(=O)Cc3ccccn3)[C@H]2CO)cc1 | -0.421
COc1ccc(NC(=O)N2CCCCN3[C@@H](CO)[C@@H](c4ccc(C#Cc5ccccn5)cc4)[C@@H]3C2)cc1 | 0.336
COc1ccc(C#Cc2ccc([C@@H]3[C@@H](CO)N4C(=O)CN(C(=O)c5ccncc5)C[C@H]34)cc2)cc1 | 3.26
Cc1ccccc1-c1ccccc1[C@@H]1[C@H](C#N)N(C(=O)c2ccccc2)[C@H]1CO | 2.64
O=C(NC[C@@H]1[C@H](c2ccccc2)[C@@H](CO)N1C(=O)Cc1cccnc1)C1CCC1 | 1.99
COc1ccc([C@@H]2C/C=C\C[C@@H](c3ccc4c(c3)OCO4)NC(=O)[C@H](c3ccccc3)CC(=O)N2)c(OC)c1 | 2.03
O=C(c1ccccn1)N1CC(=O)N2[C@H](C1)[C@H](c1ccc(C#CC3CCCC3)cc1)[C@@H]2CO | 2.91
CC(=O)NC[C@@H]1[C@@H](c2ccc(-c3cccnc3)cc2)[C@@H](CO)N1C(=O)C1CCC1 | 1.27
CCC(=O)N1CC(=O)N2[C@H](CO)[C@@H](c3ccc(-c4ccccc4C)cc3)[C@H]2C1 | -3.98*
COc1cccc(C#Cc2ccc([C@@H]3[C@@H](C#N)N(C(=O)C4CCC4)[C@H]3CO)cc2)c1 | 1.54
CCS(=O)(=O)N1CCCCN2[C@H](CO)[C@H](c3ccc(-c4ccccc4F)cc3)[C@H]2C1 | -2.19
COc1ccc(-c2ccccc2[C@H]2[C@@H](C#N)N(C(=O)NC3CCCCC3)[C@H]2CO)cc1 | 1.32
COc1ccccc1C#Cc1ccc([C@@H]2[C@@H](CO)N(C(=O)C3CCCCC3)[C@H]2C#N)cc1 | -1.7
COc1ccccc1-c1cnc2c(c1)C(=O)N([C@H](C)CO)C[C@@H](C)[C@H](CN(C)C(=O)CC1CC1)O2 | -1.16
O=C(C1CCOCC1)N1C[C@@H]2N[C@H](C1)C2c1ccc(-c2cccc(F)c2)cc1 (stereo not given in full) | 4.19
Cc1ccccc1-c1ccc([C@@H]2[C@H](CO)N3CCCCN(C(=O)Nc4cccc(F)c4)C[C@@H]23)cc1 | 0.19
CN(C)CC(=O)N1CC(=O)N2[C@H](CO)[C@@H](c3ccc(-c4ccc(C#N)cc4)cc3)[C@H]2C1 | 0.327
CC(C)[C@H]1CC=CC[C@@H](C)Oc2ccccc2C(=O)N(C)[C@H](C(C)C)C(=O)N1 (mixture of isomers) | 1.47
CC(C)C#Cc1ccc([C@@H]2[C@@H](CO)N3C(=O)CN(C(=O)c4ccc5c(c4)OCO5)C[C@H]23)cc1 | -0.355
O=C(NC1CCCC1)N1CCCCN2[C@H](CO)[C@@H](c3ccc(-c4cncnc4)cc3)[C@@H]2C1 | -0.136
COCC(=O)N1CCCCN2[C@H](CO)[C@H](c3ccc(C#Cc4ccccc4)cc3)[C@@H]2C1 | -8.38*
